# Reference: the supplement of paper PMC10981050
# Where “and” joins values, the source holds several entries; their conditions need not be identical. Equal entries are not always repeated. Structures can show the parent of a compound that is named as a salt.
# How the values were obtained:
# Test in all cases: cell viability relative to vehicle control; higher = less cytotoxic
# Conditions in all cases: 10 µM
# K562 = tested on: K562
# In short: (§1)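 After removal of identity-inconsistent compounds, the Selleck bioactive, kinase and epigenetic probe libraries were screened on CRISPR-edited mutant clones and isogenic wild-type clones of four leukaemia lines. Plates were 384-well, each well holding 2000 cells in 50 µL medium and receiving a single 10 µM acoustically dispensed dose. CellTiter-Glo luminescence was read 48 h later, after the supernatant was taken off. Genedata Screener was used to express viability as percent of the on-plate vehicle control.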
# MARIMO = tested on: MARIMO
# In short: as §1
# MOLM14 = tested on: MOLM14
# In short: as §1
# OCI-AML2 = tested on: OCI-AML2
# In short: as §1
SMILES,cell viability (K562; SRSF2 genotype: SRSF2 P95H/wt),cell viability (K562; SRSF2 genotype: SRSF2 wt/wt) [%],cell viability (MARIMO; SRSF2 genotype: SRSF2 P95H/wt) [%],cell viability (MARIMO; SRSF2 genotype: SRSF2 wt/wt) [%],cell viability (MOLM14; SRSF2 genotype: SRSF2 P95H/wt) [%],cell viability (MOLM14; SRSF2 genotype: SRSF2 wt/wt) [%],cell viability (OCI-AML2; SRSF2 genotype: P95H/wt) [%],cell viability (OCI-AML2; SRSF2 genotype: wt/wt) [%]
COc1cc(C=O)ccc1OC(C)=O [Acetylvanillin],99.2% and 99.9%,99.7,104,103,104,101,98.4,104
CC(C)(C)OC(=O)Nc1ccc(-c2cc(C(=O)NCCCCCCC(=O)NO)no2)cc1,1.43% and 12.4%,5.74,9.27,11.5,0.79,0.64,1.39,2.31
C[C@@H]1CC[C@@]2(OC1)O[C@H]1C[C@H]3[C@@H]4CC=C5C[C@@H](O)C[C@@H](O)[C@]5(C)[C@H]4CC[C@]3(C)[C@H]1[C@@H]2C [Ruscogenin],96.3% and 102%,98,98.9,103,103,110,89.2,94.3
CC1(C)CCC[C@](C)([C@H]2CC[C@]3(C)[C@@H]2[C@H](O)C[C@@H]2[C@@]4(C)CC[C@H](O)C(C)(C)[C@@H]4[C@@H](O)C[C@]23C)O1 [Panaxatriol],105% and 99.1%,97.5,103,105,98.6,103,102,109
CCc1cnn2c(NCc3ccc[n+]([O-])c3)cc(N3CCCC[C@H]3CCO)nc12,8.67% and 18.9%,13.1,10.8,4.43,2.65,0.52,5.12,17.9
N=C(NCCCCCCNC(=N)NC(=N)Nc1ccc(Cl)cc1)NC(=N)Nc1ccc(Cl)cc1 [Chlorhexidine],14.9% and 12%,23,39.3,34.6,5.12,4.9,2.08,6.07
CCCCC1OC(=O)c2ccccc21 (configuration not stated) [3-n-Butylphathlide],93.7% and 104%,91.5,91.9,104,99.8,96.7,90.6,94.2
O=C(Nc1nc2cccc(-c3ccc(CN4CCS(=O)(=O)CC4)cc3)n2n1)C1CC1,89.3% and 94.9%,84.5,71.2,73,48.1,45.3,20.1,41.7
CC1(C)[C@@H](O)CC[C@]2(C)[C@H]3C(=O)C=C4[C@@H]5C[C@@](C)(C(=O)O)CC[C@]5(C)CC[C@@]4(C)[C@]3(C)CC[C@@H]12 [Enoxolone (Glycyrrhetin)],97.3% and 106%,102,109,105,104,103,110,106
Cc1nn(C)c2c1C(c1ccc(C(F)(F)F)cc1)C(C#N)=C(N)O2 (configuration not stated),101% and 106%,111,99.5,95,103,102,112,121
C[C@H](Oc1ccc(S(C)(=O)=O)cc1C(=O)N1CCN(c2ncc(C(F)(F)F)cc2F)CC1)C(F)(F)F,105% and 98.9%,95,97.1,107,97.3,105,101,104
O[C@H]1[C@H]2c3cc4c(cc3CN3CCC(=C[C@@H]1O)[C@H]23)OCO4 [Lycorine],18.3% and 25.2%,27.9,23,20.6,18.2,7.75,0.46,1.41
OC1CCC(Nc2ncc3nc(Nc4c(F)cc(F)cc4F)n([C@H]4CCOC4)c3n2)CC1 (some centres not stated) [Tanzisertib(CC-930)],101% and 111%,114,116,103,91.8,109,117,122
COc1cc2c(=O)c(-c3ccc(O)cc3)coc2cc1O [Glycitein],97.5% and 92.1%,102,95.4,90.8,93.7,98.1,90.3,82.3
CCn1c(=O)c(-c2ccc(Cl)cc2Cl)cc2cnc(Nc3ccc(N4CCNCC4)c(F)c3)nc21,1.46% and 1.57%,3.22,4.24,2.21,0.53,0.81,0.95,1.2
C=CCn1c(=O)c2cnc(Nc3ccc(N4CCN(C)CC4)cc3)nc2n1-c1cccc(C(C)(C)O)n1,8.01% and 13.9%,10.5,11.7,6.8,11.6,4.1,9.17,8.01
CN(C)CC/C=C1/c2ccccc2COc2ccc(CC(=O)O)cc21 [Olopatadine hydrochloride (Opatanol)],105% and 106%,102,101,114,107,104,95.4,105
CC(C)=CCC/C(C)=C\CO [Nerol],109% and 104%,104,110,114,106,107,103,109
Cc1nccn1CCC(C(N)=O)(c1ccccc1)c1ccccc1 [Imidafenacin],94.5% and 91.6%,105,87.6,91.8,99.2,101,90.8,102
CCN(CC)C(=S)SSC(=S)N(CC)CC [Disulfiram (Antabuse)],42.7% and 53.4%,53.3,14,14.4,27.1,32.5,14,20.8

SMILES,cell viability (K562; SRSF2 genotype: SRSF2 P95H/wt),cell viability (K562; SRSF2 genotype: SRSF2 wt/wt) [%],cell viability (MARIMO; SRSF2 genotype: SRSF2 P95H/wt) [%],cell viability (MARIMO; SRSF2 genotype: SRSF2 wt/wt) [%],cell viability (MOLM14; SRSF2 genotype: SRSF2 P95H/wt) [%],cell viability (MOLM14; SRSF2 genotype: SRSF2 wt/wt) [%],cell viability (OCI-AML2; SRSF2 genotype: P95H/wt) [%],cell viability (OCI-AML2; SRSF2 genotype: wt/wt) [%]
N#Cc1cnc(Nc2cc(NC[C@H]3CNCCO3)c(C(F)(F)F)cn2)cn1,19% and 24.2%,13.3,44.5,54.4,16.4,10.3,14.5,14.1
Oc1ccc2ccccc2c1SSc1c(O)ccc2ccccc12,62.1% and 81.6%,83.9,32.7,29.7,18.9,29.6,31.8,31.2
COc1ccc(-c2ccc3c(N4CCOCC4)nc(N4C[C@@H](C)O[C@@H](C)C4)nc3n2)cc1CO,45.8% and 54.8%,46.6,60.9,50.6,37,29.8,33.4,34.5
O=C(C=Cc1cccnc1)c1ccncc1,81.1% and 89%,77.7,64.4,62.8,19.3,18.4,16.8,28.9
Cc1c(C(=O)N2CCOc3ccc(-c4ccc(N)nc4)cc3C2)ccc(S(C)(=O)=O)c1F,84.6% and 89.8%,84.4,81.4,76.9,71.2,63.6,70,67.8
Cc1nc(NC(=O)N2CCC[C@H]2C(N)=O)sc1-c1csc(C(C)(C)C)n1,98.3% and 99.5%,89.9,64.9,63.3,72,86.6,61.8,61.9
Cc1cccc(-c2[nH]c(C(C)(C)C)nc2-c2ccc3nccnc3c2)n1,111% and 95.8%,99.7,108,105,105,101,108,115
O=c1sn(-c2cccc3ccccc23)c(=O)n1Cc1ccccc1 [Tideglusib],77.4% and 78.3%,82.9,70.7,79.9,55.5,68.8,54.7,53.3
Cc1ccc(NC(=O)C2(c3ccc4c(c3)OC(F)(F)O4)CC2)nc1-c1cccc(C(=O)O)c1 [VX-809 (Lumacaftor)],108% and 106%,112,115,113,109,106,106,122
COc1cc(NC(=O)c2ccc(-c3ccc(Cl)cc3)o2)cc(OC)c1,105% and 102%,103,99,105,113,115,97.4,92.8
Cc1cnc(Nc2ccc(F)cc2Cl)nc1-c1c[nH]c(C(=O)NC(CO)c2cccc(Cl)c2)c1 (configuration not stated),60.8% and 83.2%,72.9,44.9,46,58.5,48.1,47.4,47.7
CC1(C)[C@@H](O[C@H]2O[C@H](C(=O)O)[C@@H](O)[C@H](O)[C@H]2O[C@@H]2O[C@H](C(=O)O)[C@@H](O)[C@H](O)[C@H]2O)CC[C@]2(C)[C@H]3C(=O)C=C4[C@@H]5C[C@@](C)(C(=O)O)CC[C@]5(C)CC[C@@]4(C)[C@]3(C)CC[C@@H]12 [Dipotassium glycyrrhizinate],105% and 104%,102,103,112,103,103,101,105
COc1ccccc1Oc1c(NS(=O)(=O)c2ccc(C(C)(C)C)cc2)nc(-c2ncccn2)nc1OCCO [Bosentan Hydrate],99.5% and 99.8%,98.6,97.3,104,97.1,105,112,95.2
O=C(Cn1cnnn1)N[C@@H]1C(=O)N2C(C(=O)O)=C(CSc3nncs3)CS[C@H]12 [Ceftezole],102% and 97.3%,103,96.3,105,105,104,103,109
CN1CCC(=C2c3ccccc3CCn3c(C=O)cnc32)CC1 [Alcaftadine],102% and 104%,100,100,94.7,99.7,99.4,109,97.4
O=C(CCN1CCN(C(=O)OCc2cc(Cl)cc(Cl)c2)CC1)c1ccc2[nH]c(=O)oc2c1,88.6% and 96.5%,94.5,87.2,106,83.1,98.8,88.2,109
COc1cc2c(cc1O)CC[n+]1cc3c(OC)c(OC)ccc3cc1-2 [Jatrorrhizine],91.4% and 98.7%,95.8,107,103,101,99.8,105,98.2
Cc1cc(Nc2cc(N3CCN(C)CC3)nc(/C=C/c3ccccc3)n2)n[nH]1 [ENMD-2076 L-(+)-Tartaric acid],22.5% and 29.7%,22.9,34.8,30.7,2.93,6.51,7.71,14.7
"CN1CCN2c3ncccc3Cc3ccccc3C2C1 (configuration not stated) [Mirtazapine (Remeron, Avanza)]",101% and 92.3%,88.7,93.2,96.8,92.3,97.4,95.9,96.5
